High-throughput results from PubChem BioAssay.
GPR151 activ: activators of human GPR151, primary screen, cell-based, PathHunter beta-arrestin, luminescence. PathHunter beta-arrestin GPR151 cells. activation, % at 11.2 µM. 650,000 tested, 1% active; in the data active = activation above about 4.9%
Target sequence (Q8TDV0 whole entry, looked up): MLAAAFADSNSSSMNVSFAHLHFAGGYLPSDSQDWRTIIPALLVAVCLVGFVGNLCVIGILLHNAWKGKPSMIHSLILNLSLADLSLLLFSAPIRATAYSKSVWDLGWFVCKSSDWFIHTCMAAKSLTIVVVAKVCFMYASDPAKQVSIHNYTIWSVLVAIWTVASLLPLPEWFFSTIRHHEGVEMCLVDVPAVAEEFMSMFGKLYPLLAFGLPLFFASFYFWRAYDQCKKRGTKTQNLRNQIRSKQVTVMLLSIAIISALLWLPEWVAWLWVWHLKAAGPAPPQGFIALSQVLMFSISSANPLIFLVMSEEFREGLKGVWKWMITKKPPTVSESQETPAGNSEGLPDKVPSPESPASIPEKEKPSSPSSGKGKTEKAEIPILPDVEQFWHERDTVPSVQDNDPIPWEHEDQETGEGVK
TEAD-YAP inh: TEAD-YAP interaction inhibition, primary screen, TEAD-YAP interaction inhibitor project, luminescence, HEK-TIYL cells. 640,000 tested, 1.4% active. TEAD-Gal4/YAP UAS-luciferase luminescence. inhibition, % at 9.12 µM; in the data active = inhibition above about 32%
MITF inh: MITF inhibitors, primary screen, biochemical, AlphaScreen, human | Microphthalmia-associated transcription factor (Homo sapiens), O75030 | AlphaScreen MITF homodimerization, bead proximity signal | inhibition, % at 2.6 µM | 650,000 tested, 0.91% active; in the data active = inhibition above about 50%
FBW7 act: FBW7 E3 ligase activators, primary screen, biochemical, AlphaScreen, human; AlphaScreen FBW7–phospho-cyclin E peptide binding, activator screen; normalized activity (activation), % at 26.1 µM; 650,000 tested, 0.13% active; F-box/WD repeat-containing protein 7 (Homo sapiens), Q969H0; in the data active = normalized activity above about 1.9%;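 note: purified mutant Fbw7 with reduced substrate affinity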
GPR151 confirm: GPR151 activators, triplicate retest, confirmation, cell-based, PathHunter beta-arrestin, luminescence | shares compounds with GPR151 activ | GPR151 PathHunter beta-arrestin cells, 90 min; % of EA-reagent control over plate median | activation, % at 11.2 µM | 6,700 tested, under 10 active;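 active = mean percent activation across replicates above the confirmation screen cutoff of 4.91%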
GPR119 counter: GPR119 activators in beta-arrestin cells, counter-screen for GPR151 activator project, cell-based, PathHunter beta-arrestin, luminescence, triplicate; shares compounds with GPR151 activ; 90 min; 0 = compound-well median, 100 = enzyme-acceptor control; activation, % at 11.2 µM; 6,700 tested, 0.3% active; AID 1508611, 2020;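 active = mean percent activation in the counterscreen above 29.09%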;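 note: counterscreen on off-target GPR119 to flag nonselective hits from the GPR151 activator screen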
Each line names hits and unclear results; the compound was inactive in the other large screens (follow-up assays come after a bar, where shown); ! = repeats disagree. Most compounds without a hit are left out; they make up all but 3.5% or so of the library.

O=S(=O)(c1ccc(F)cc1)n1nc(C(F)(F)F)c2cnccc21	GPR151 activ 5.3 | GPR151 confirm inactive | GPR119 counter inactive
CCOc1ccc(NC(=O)CC2SC(=O)NC2=O)cc1 (centres undefined)	none
O=C(N/N=C/c1ccc(O)c([N+](=O)[O-])c1)c1ccc2c(c1)OCCO2	none
O=C(O)c1cccc(NS(=O)(=O)/C=C/c2ccccc2)c1	none
O=C(O)C1CCN(C(=O)c2sccc2-n2cccc2)CC1	none
Cc1ccccc1CS(=O)(=O)CCC(=O)NCc1ccc(F)cc1	none
CCOC(=O)C1CN(S(=O)(=O)c2ccc(OC)cc2)c2ccccc2O1 (centres undefined)	GPR151 activ 6.5 | GPR151 confirm inactive | GPR119 counter inactive
C=C(C)CCC(C)N1CCC(Oc2cccc(C(=O)NCCOC)c2)CC1 (centres undefined)	none
CC(=O)c1c(C)[nH]c(C(=O)N2CCN(c3ccc(F)cc3)CC2)c1C	none
CCOC(=O)c1c(NC(=O)c2ccc([N+](=O)[O-])cc2)sc(C(=O)OC)c1C	GPR151 activ 5.3 | GPR151 confirm inactive | GPR119 counter inactive
COc1ccc(OC)c(NC(=O)c2c(NCc3ccc(OC)c(OC)c3)sc3c2CCCCC3)c1	none
CN1CCN(S(=O)(=O)c2ccc(C3CCCCC3)cc2)CC1	GPR151 activ 5.3 | GPR151 confirm inactive | GPR119 counter inactive
O=C1c2ccc([N+](=O)[O-])cc2C(=O)N1c1ccc(Cl)c(Cl)c1	GPR151 activ 6.9 | GPR151 confirm inactive | GPR119 counter inactive
O=C(CN1CCN(S(=O)(=O)c2ccc(Br)cc2)CC1)Nc1ccc(Cl)c(C(F)(F)F)c1	GPR151 activ 5.8 | GPR151 confirm inactive | GPR119 counter inactive
COc1cccc(C(=O)N[C@H]2C[C@H]3C(=O)N[C@@H](CCCCN)C(=O)N3C2)c1	GPR151 activ 5.8 | GPR151 confirm inactive | GPR119 counter inactive
O=[N+]([O-])c1ccccc1CN1CCC(O)CC1	none
O=C(Cn1nnnc1CN1CCCCCC1)N1CCCCC1c1cccnc1 (centres undefined)	GPR151 activ 5.7 | GPR151 confirm inactive | GPR119 counter inactive
CCc1cc(SC#N)cc(CC)c1NC(=O)CCl	none
O=C(CCNS(=O)(=O)c1ccc2[nH]c(=O)ccc2c1)NCc1ccccc1	GPR151 activ 8.2 | GPR151 confirm inactive | GPR119 counter inactive
COc1cc(/C=C2\N=C(c3ccc(C)cc3)OC2=O)ccc1OCc1ccccc1Cl	none
C=CCNC(=O)c1ccccc1NC(=O)CN(c1cccc(Cl)c1C)S(C)(=O)=O	GPR151 activ 5.2 | GPR151 confirm inactive | GPR119 counter inactive
COc1ccc(CCNC(=O)CCc2nc3cccnc3n2-c2ccccc2)c(OC)c1	GPR151 activ 5.1 | GPR151 confirm inactive | GPR119 counter inactive
CCN(CC)CCOc1ccc2c(c1)C(=O)c1cc(OCCN(CC)CC)ccc1-2	GPR151 activ 15, TEAD-YAP inh 50 | GPR151 confirm inactive | GPR119 counter inactive
CCN1CCN(CCOCCOc2ccccc2C#N)CC1	none
O=C1c2cccc(N3CCCC(C(=O)N4CCC[C@H]4CO)C3)c2C(=O)N1C1CCCC1 (some centres undefined)	none
CC(C)N(C)Cc1nnnn1CC(=O)N1CCN(c2ccccc2O)CC1	GPR151 activ 5.0 | GPR151 confirm inactive | GPR119 counter inactive
CC(C)NC(=O)CN(c1cccc2ccccc12)S(C)(=O)=O	GPR151 activ 8.4 | GPR151 confirm inactive | GPR119 counter inactive
O=C(N/N=C/c1ccccc1O)c1cc(-c2ccc(Br)cc2)n[nH]1	GPR151 activ 5.5 | GPR151 confirm inactive | GPR119 counter inactive
Clc1ccc(CN2CCc3nc(-c4ccccn4)nc(N4CCOCC4)c3C2)s1	GPR151 activ 5.1 | GPR151 confirm inactive | GPR119 counter inactive
COC(=O)c1cn[nH]c1NC(=S)Nc1c(C)cccc1C	none
N#C/C(=C\c1ccc2c(c1)OCO2)C(=O)Nc1ccc(Cl)c([N+](=O)[O-])c1	GPR151 activ 6.0 | GPR151 confirm inactive | GPR119 counter inactive
Cc1ccc(C(=O)Nc2ccc(-c3nc4ccccc4o3)cc2)c(Cl)c1	GPR151 activ 6.5 | GPR151 confirm inactive | GPR119 counter inactive
CCOC(=O)CC(=O)N1CCc2nc(-c3cccnc3)nc(N3CCCCCC3)c2C1	GPR151 activ 7.1 | GPR151 confirm inactive | GPR119 counter inactive
O=C(/C=C/c1ccccc1)NC(=S)Nc1ccc(S(=O)(=O)Nc2cscn2)cc1	none
CCOC(=O)C[n+]1c(C)sc2ccc(OC)cc21	GPR151 activ 6.1 | GPR151 confirm inactive | GPR119 counter inactive
COc1ccc(/C=N/NC(=O)COc2cccc(C)c2)cc1O	GPR151 activ 14.1 | GPR151 confirm inactive | GPR119 counter inactive
COC(=O)/C=C1\SC(=O)N(CN2CCCCC2)C1=O	none
CCS(=O)(=O)NCC(c1ccco1)S(=O)(=O)c1cccs1 (centres undefined)	none
CC1=C(C#N)C(=O)NC(=O)/C1=C\c1ccc(-c2ccccc2)o1	none
COc1ccc(C(C)NC(=O)c2ccoc2C)cc1OC (centres undefined)	none
CCc1ccc(C2C(C(C)=O)=C(O)C(=O)N2CCNCCO)cc1 (centres undefined)	GPR151 activ 5.4 | GPR151 confirm inactive | GPR119 counter inactive
CCOc1ccc(/C(O)=C2\C(=O)C(=O)N(c3nc(C)c(C(=O)OC)s3)C2c2ccc(C)cc2)cc1C (centres undefined)	GPR151 activ 5.0 | GPR151 confirm inactive | GPR119 counter inactive
O=C(Cc1ccc(Cl)cc1)Nc1ccc2oc(-c3ccccc3F)nc2c1	none
NC(=O)c1ccsc1NC(=O)c1cc2c(ccc3ccccc32)oc1=O	none
O=C(CSc1ccsc1[N+](=O)[O-])N1CCN(c2ccccn2)CC1	GPR151 activ 5.3 | GPR151 confirm inactive | GPR119 counter inactive
O=c1c2cc(Cl)ccc2nc2ccc(N3CCCC3)nn12	none
O=C(Nc1nc2ccccc2[nH]1)c1ccc(Br)cc1	GPR151 activ 8.0 | GPR151 confirm inactive | GPR119 counter inactive
CCOc1ccccc1-n1c(=S)sc2c(=O)n(-c3ccc(C)cc3)c(SCC(=O)NCc3ccco3)nc21	none
COc1ccc(OC)c(N2CC(O)(c3ccc(OC)c(OC)c3)[N+]3=C2SCCC3)c1 (centres undefined)	GPR151 activ 5.4 | GPR151 confirm inactive | GPR119 counter inactive
COc1ccc(CCN(C)C2CCCN(S(C)(=O)=O)C2)cc1OC (centres undefined)	none
CCc1ccccc1NC(=O)CCC(=O)OCC(=O)c1ccc(C)cc1	none
COc1cc(/C=N\NC(=O)c2c(C)nc3ccc(Cl)cn23)cc(OC)c1OC	none
